Mdm2-MdmX inh: disrupts the human Mdm2-MdmX interaction; O15151+Q00987; SaOS-2 split-luciferase Mdm2/MdmX complementation, luminescence; 330,000 tested, 3% active; AID 485346; inhibition, % at 8 µM;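 active = inhibition of at least 50% at 8 µM in the primary screen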
HIF-2a block: blocks HIF-2a reporter activity | 786-0 RCC cells HIF-2a reporter, luciferase luminescence, overnight | inhibition, % at 18.8 µM | 360,000 tested, 0.72% active | AID 624352;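 active = inhibition of the luminescence signal of 40% or more relative to plate controls, in a single-dose primary screen at 18.75 µM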
ABHD5-PLIN5 inh: inhibitors of human ABHD5-perilipin-5 interaction; Split G. princeps luciferase complementation, luminescence, 4 h; 360,000 tested, 0.78% active; inhibition, % at 4 µM; Q00G26+Q8WTS1;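 active = inhibition above the mean inhibition across every tested compound plus 3 SD, cut at about 22% in these data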;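 also: 0% = DMSO only wells and the 100% control is not disclosed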
Peg3 promoter: reduces Peg3 promoter-driven luciferase expression in HeLa; HeLa PEG-Prom luciferase reporter, luminescence, overnight; inhibition, % at 20 µM; 360,000 tested, 1.7% active; AID 588405;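 active = inhibition of at least 50% at 20 µM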
KKLEB tox: CF airway cell cytotoxicity counter-screen. KKLEB CF airway cells viability, ATPlite luminescence, overnight; stronger effect = lower value; cells stimulated with P. aeruginosa culture filtrate. 360,000 tested, 0.36% active. AID 602141. activity change (cytotoxicity), % at 5 µM;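 active = corrected activity change at or below -50% at 5 µM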
CF NFkB inh: blocks PAF-induced NF-kB reporter in cystic fibrosis cells; inhibition, % at 5 µM; 360,000 tested, 0.86% active; KKLEB NF-kB-GFP reporter, GFP fluorescence overnight;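 active = at least 50% inhibition at 5 µM, scaled per plate between neutral and stimulator controls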;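 also: PAF is a Pseudomonas aeruginosa culture filtrate used as stimulus; plate controls were PAF-stimulated DMSO wells for no effect and unstimulated DMSO wells for full effect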
Numbers without * were called inactive; · = no result shown. Most compounds without a hit are left out; they make up all but 4.6% or so of the library.

SMILES | Mdm2-MdmX inh | HIF-2a block | ABHD5-PLIN5 inh | Peg3 promoter | KKLEB tox | CF NFkB inh
C[C@H](CO)N1C[C@H](C)[C@@H](CN(C)C(=O)Oc2ccccc2)OCc2cnnn2CCCC1=O | · | 4 | -5 | -3 | 9 | 2
COc1cccc(C(c2nnnn2-c2ccc3c(c2)OCCO3)N2CCC(n3c(=O)[nH]c4ccccc43)CC2)c1OC (configuration not stated) | · | -45 | 7 | 49 | -90* | 85*
COc1ccc(-n2nnnc2C(c2ccccc2)N2CCC(n3c(=O)[nH]c4ccccc43)CC2)cc1 (configuration not stated) | · | -24 | -1 | 64* | -70* | 81*
CCCC1(CC(C)C)C(=O)NC(=S)NC1=O | · | 8 | 2 | 0 | 19 | -19
COC(=O)[C@@H]1N=C(c2ccc(OC)cc2)O[C@]12C(=O)N(C)c1ccc(Cl)cc12 | · | -5 | 4 | · | · | ·
O=c1[nH]c2ccccc2n1C1CCN(C(c2ccccc2OC(F)(F)F)c2nnnn2-c2ccc3c(c2)OCCO3)CC1 (configuration not stated) | · | -44 | 18 | 89* | -86* | 83*
O=c1[nH]c2ccccc2n1C1CCN(C(c2ccccc2)c2nnnn2-c2ccc3c(c2)OCCO3)CC1 (configuration not stated) | · | -8 | 8 | 68* | -87* | 84*
Clc1cccc(N2CCNCC2)c1Cl | 20 | 21 | 5 | -1 | -67* | -2
O=c1[nH]c2ccccc2n1C1CCN(C(c2nnnn2-c2ccc3c(c2)OCCO3)C2CC2)CC1 (configuration not stated) | · | 7 | 2 | 78* | -87* | 84*
CSCCC(c1nnnn1-c1ccc2c(c1)OCCO2)N1CCC(n2c(=O)[nH]c3ccccc32)CC1 (configuration not stated) | · | -2 | 7 | 75* | -84* | 86*
C=CCn1c(O)c(C(C)=NCc2cc(OC)cc(OC)c2)c(=O)[nH]c1=O | 49 | 32 | -4 | 54* | 8 | -15
O=C(Nc1ccc(F)cc1)N1Cc2ccccc2-n2nncc2C1 | · | -15 | -12 | -9 | 3 | 8
CCOC(=O)[C@]12Cc3cc(C)ccc3[C@H]1N(C)C(=O)c1ccccc12 | · | 19 | 5 | · | · | ·
O=c1[nH]c2ccccc2n1C1CCN(C(c2cccs2)c2nnnn2-c2ccc3c(c2)OCCO3)CC1 (configuration not stated) | · | -36 | 11 | 77* | -79* | 87*
COc1ccc(C=C2C(=O)NC(=S)NC2=O)cc1 | · | 6 | -2 | 0 | -10 | 8
COc1ccc(OC(=O)N(C)C[C@@H]2OCc3ccccc3-c3c(n(C)c4ccccc34)C(=O)N([C@H](C)CO)C[C@@H]2C)cc1 | · | -9 | 7 | 12 | 3 | -1
O=c1[nH]c2ccccc2n1C1CCN(C(CCc2ccccc2)c2nnnn2C2CCCC2)CC1 (configuration not stated) | · | -99 | -5 | 87* | -96* | 84*
CCOC(=O)C(c1c(O)c2ccccc2oc1=O)c1c(O)c2ccccc2oc1=O | · | -1 | 5 | 2 | 9 | 2
CN(CC1COc2ccccc2O1)c1nc(-c2cccnc2)nc2ccccc12 (configuration not stated) | 14 | 16 | -1 | 51* | 1 | 1
COC(=O)C1=C(c2ccc3ccccc3c2)C[C@@H]2CC[C@H]1N2C | -17 | -6 | 8 | -14 | 8 | 7
CC(=O)OC1C=CC2[C@H]3Cc4ccc(O)c5c4[C@@]2(CCN3C)C1O5 (some centres not stated) | 4 | 13 | 1 | -2 | 8 | -8
S=C(NCCc1ccccc1)N1Cc2cc(N3CCCCC3)ccc2-n2nncc2C1 | · | -1 | -4 | 7 | 7 | -8
CN1C(=O)C(C)(C2=CCCCC2)C(=O)NC1=S (configuration not stated) | · | 5 | -8 | 93* | 2 | -8
